Legend:
PYK2 = test system: T1, PYK2
T1 construct: gene PTK2B
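Also: kd values determined as follow-up on hits from a single-replicate KINOMEscan panel screen.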

CC(C)(C)c1ccc(C(=O)Nc2cn3cc(Cl)ccc3n2)cc1
Kd (PYK2): > 10 µM

O=S(=O)(c1ccc(-c2ccnc3[nH]ccc23)cc1)N1CCCC1 [GSK846226]
Kd (RIOK1): 610 nM

Cc1nnc(-c2ccc3occ(-c4ccc(S(C)=O)cc4)c3c2)[nH]1 (stereo not shown)
Kd (RIPK1): > 10 µM

Cn1cncc1-c1ccc2ncnc(Nc3ccc(OCc4ccccc4)cc3)c2c1 [GW320571]
Kd (RIPK2): 91 nM

Cl.NC(=O)c1cccc(Nc2nccc(Nc3ccc(Oc4cccc(Cl)c4)c(Cl)c3)n2)c1 [GW659008]
Kd (RIPK2): 44 nM

Cc1cc(N2Cc3ccccc3C2)nc(Nc2ccc(S(=O)(=O)N3CCOCC3)cc2)n1.Cl [GSK1669917]
Kd (RIPK4): > 10 µM

CS(=O)(=O)c1ccc(-c2nc3n(c2-c2ccncc2)CCC3)cc1 [SKF-105942]
Kd (RIPK4): > 10 µM

Reference: paper PMC5540273 (PLoS ONE, 2017)
